Experimental findings from PubChem BioAssay (NCI) are described below.

Holding throughout (experiment): NCI-60 one-dose screen, 48 h (100 = growth as untreated, 0 = no growth, -100 = all killed)
What all share (conditions): 10 µM unless noted

Test [1] deals with DU-145 prostate.
The subject of test [2] is K-562 leukemia.
Test [3] has as its system MALME-3M melanoma.
For test [4], the system named is MDA-MB-231 breast.
The subject of test [5] is RXF 393 renal.
The subject of test [6] is SF-268 CNS.
For test [7], the system named is SF-295 CNS.
For test [8], the system named is SF-539 CNS.
Test [9] concerns UACC-257 melanoma.
The subject of test [10] is M14 melanoma.

Compounds without any hit were thinned out: in the full panel of roughly 83,000, 20% have a hit.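 Cell lines were cultured in 96-well plates, exposed to a single compound concentration, and assessed for percent growth 48 hours later.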 Unmarked numbers belong to inactive results. Calls of active or inactive are those of the source. Rule for the calls: active = growth percent below 10; inactive = the rest.

As to `O=C(CNCCN1CCOCC1)N1c2cccc3cccc(c23)N(C(=O)CNCCN2CCOCC2)C1c1cn(-c2ccccc2)nc1-c1cccc([N+](=O)[O-])c1`, the growth was 87.8% in test [1]; -21.4% (active) in [2]; -87.3% (active) in test [3]; 54.4% in [4]; 47.9% in [5]; 69.6% in test [6]. Besides, the growth in test [7] is 100%; in test [8], 63.3%; in test [9], 90.3%; in [10] it was -16.1% (active).
Take `O=C(Nc1ccc(-c2ccc3c(c2)NC(=O)/C3=C\c2ccc[nH]2)cc1)NC1CC1`: the growth is 103% in [1]; 92.5% in test [2]; 105% in test [3]; 101% in test [4]; 99.1% in test [5]; 103% in test [6]. Moreover, the growth in test [7] was 90.8%; in test [8], 71.5%; in [9], 117%; in test [10] it was 94%.
In the case of `COC(=O)CNC(=O)[C@]12CCC(C)(C)C[C@H]1C1=CC[C@@H]3[C@@]4(C)Cc5c([nH]c6ccccc56)C(C)(C)[C@@H]4CC[C@@]3(C)[C@]1(C)CC2`, the growth in test [1] was 97.6%; in test [2], 59.3%; in [3] it was 92.2%; in test [4], 93.9%; in [5], 94.2%; in test [6], 84.4%. Besides, the growth is 84.7% in test [7], 102% in test [8], 78.8% in test [9] and 104% in test [10].
Consider `COC(=O)/C=C1\S/C(=N\NC(=O)c2cc3ccc2/C=C\c2ccc(cc2)/C=C\3)N(c2ccccc2)C1=O`, for which the growth was 50.9% in [1]; 27% in [2]; 78.8% in test [3]; 32.5% in test [4]; 5.34% (active) in test [5]; 72.5% in [6]. Besides, the growth in test [7] is 62.6%; in [8], -22.5% (active); in [9], 69.2%; in [10] it was 53.1%.
Consider `COc1cc(/C=C\C(=O)O)ccc1OCc1ccccc1`, for which the growth was 103% in test [1]; 126% in test [2]; 102% in test [3]; 93.5% in test [4]; 103% in [5]; 94.8% in [6]. The growth in test [7] was 101%; in test [8], 99.5%; in test [9], 91%; in test [10], 109%.
For `CNCCn1c(=O)c2cc(OC)c(OC)cc2c2ccc3cc4c(cc3c21)OCO4`, the growth is 5.52% (active) in test [1]; 2.28% (active) in [2]; -85.3% (active) in test [3]; 0.962% (active) in [4]; -76.1% (active) in [5]; 11.9% in test [6]. For the same compound, the growth in [7] was 6.74% (active); in test [8] it was -30.4% (active); in test [9], -76.3% (active); in test [10] it was -50.5% (active).
With `Cc1ccc(NC(C(=O)c2ccccc2)c2ccccc2)cc1` (stereo not given), the growth was 58.2% in test [1]; 46.5% in [2]; -2.02% (active) in test [3]; 72.4% in test [4]; 95.2% in test [5]; 68.6% in test [6]. The growth in test [7] was 53.2%; in test [8], 78.4%; in [9], 10.5%; in test [10], 77.6%.
As to `CCCOc1ccc(/C=N/Nc2cc(C)nc3ccc(Br)cc23)cc1`, the growth in test [1] is 86.8%; in test [2], 11.5%; in test [3], 112%; in [4], 92.9%; in test [5], 83.4%; in test [6], 102%. For the same compound, the growth was 81% in [7], 83.9% in test [8], 98.7% in test [9] and 80.3% in test [10].
In the case of `O=C(O)c1ccc(NCc2cn(-c3ccc(C(F)(F)F)cc3)nc2-c2ccc(C(=O)O)cc2)cc1`, the growth in [1] was 115%; in test [2], 105%; in test [3] it was 127%; in test [4], 111%; in [5] it was 112%; in test [6], 97.8%. Also, the growth in test [7] was 100%; in test [8], 97%; in test [9], 109%; in test [10], 106%.
As to `c1ccc2cc(Cn3c(-c4cccc5ccccc45)[n+](Cc4ccc5ccccc5c4)c4c5ccccc5c5ccccc5c43)ccc2c1`, the growth was -96.5% (active) in test [1]; -35.2% (active) in test [2]; -82.6% (active) in test [3]; -72.9% (active) in test [4]; -90.6% (active) in [5]; -38.2% (active) in [6]. In addition, the growth was -83.9% (active) in [7], -92.5% (active) in test [8], -67.2% (active) in test [9] and -63.5% (active) in [10].
As for `O=C1Nc2cc(-c3cccc(O)c3)ccc2/C1=C/c1ccc[nH]1`, the growth is 33.8% in test [1]; 5.66% (active) in test [2]; 16.1% in test [3]; -15.8% (active) in test [4]; -39.8% (active) in test [5]; 15.4% in test [6]. Also, the growth was 19.3% in test [7], -48.7% (active) in [8], 46% in test [9] and 16.9% in test [10].
As to `O=[N+]([O-])CC(c1ccccc1F)c1c[nH]c2ccccc12` (stereo not given), the growth in test [1] is 97.2%; in test [2], 17.9%; in [3], 66.9%; in test [4], 56.5%; in test [5], 80%; in [6] it was 80.4%. The growth in [7] was 67.9%; in test [8], 76.3%; in test [9], 87.1%; in test [10] it was 52.3%.
As for `COc1ccccc1/C=C1\Oc2cc(OCCN3CCCC3)ccc2C1=O`, the growth in [1] was 89.2%; in test [2], -5.04% (active); in test [3], 104%; in test [4], 81.8%; in test [5], 71.5%; in [6], 91.3%. Also, the growth in test [7] is 95.4%; in test [8] it was 85.9%; in [9] it was 95%; in test [10], 77.2%.
As to `CCCCCCCCCCCCCCCC[N+]1(C)CCN(SN2CC[N+](C)(CCCCCCCCCCCCCCCC)CC2)CC1`, the growth in test [1] is 70.5%; in test [2] it was 40.4%; in test [3], 78.4%; in test [4], 53.9%; in [5], -7.8% (active); in [6], 64.4%. For the same compound, the growth is 71.2% in test [7], 48.7% in test [8], 92.9% in test [9] and 20.8% in [10].
